Measurements as given in PubChem BioAssay.
Potency and affinity values are given separately. A number with no mark means an inactive call. The rule behind the calls is not given here.

experiment: IOSE-T80 ovarian epithelial cell cytotoxicity, dose response, cytotoxicity control for PAX8 inhibitor project, plate reader, dry powder samples (AID 743045); conditions: IOSE-T80 ovarian epithelial cells; series mostly up to 35 µM; activity change, negative = cytotoxicity: at the top concentration;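 note: 0% = neutral control median and -100% = positive control median; more negative values mean more cell killing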

Q: For `C[C@@H]1CCCCO[C@@H](CN(C)Cc2ccc(C(F)(F)F)cc2)[C@H](C)CN([C@@H](C)CO)C(=O)c2cc(NS(=O)(=O)c3ccc(F)cc3)ccc2O1`, which “activity change, negative = cytotoxicity” value is on record?
A: 14.4%

Q: With `C[C@H](CO)N1C[C@H](C)[C@H](CN(C)S(=O)(=O)c2ccc(F)cc2)OCCCC[C@H](C)Oc2ccc(NS(=O)(=O)c3ccc(Cl)cc3)cc2C1=O` as the molecule, how does the “activity change, negative = cytotoxicity” value read?
A: 19.3%

Q: For `O=C(C[C@@H]1CC[C@@H]2[C@H](COC[C@@H](O)CN2C(=O)Nc2ccc(Cl)c(Cl)c2)O1)NCc1ccc(Cl)cc1`, which “activity change, negative = cytotoxicity” value is on record?
A: 14.9%

Q: For `C[C@@H]1CN([C@@H](C)CO)C(=O)c2cc(NC(=O)Cc3ccccc3)ccc2O[C@@H](C)CCCCO[C@H]1CN(C)Cc1ccc(C(F)(F)F)cc1`, which “activity change, negative = cytotoxicity” value is on record?
A: 6.48%

Q: For `N#C[C@@H]1[C@@H](c2ccc(-c3ccccc3F)cc2)[C@@H](CO)N1C(=O)C1CCC1`, which “activity change, negative = cytotoxicity” value is on record?
A: -2.02%

Q: For `C[C@H](CO)N1C[C@H](C)[C@@H](CN(C)Cc2ccc(Oc3ccccc3)cc2)Oc2ccc(NS(=O)(=O)c3ccc(F)cc3)cc2CC1=O`, which “activity change, negative = cytotoxicity” value is on record?
A: 8.97%

Q: For `C[C@H](CO)N1C[C@H](C)[C@H](CN(C)Cc2ccc(Cl)c(Cl)c2)OCCCC[C@H](C)Oc2ccc(NC(=O)Nc3ccc(C(F)(F)F)cc3)cc2C1=O`, which “activity change, negative = cytotoxicity” value is on record?
A: 5.55%

Q: With `COc1ccc(C#Cc2ccc([C@@H]3[C@H](CO)N4CCCCN(C(=O)Nc5ccc(F)cc5)C[C@@H]34)cc2)cc1` as the molecule, how does the “activity change, negative = cytotoxicity” value read?
A: -8.02% [at 30 µM]

Q: With `C[C@H]1CCCCO[C@H](CN(C)C(=O)NC2CCCCC2)[C@@H](C)CN([C@@H](C)CO)C(=O)c2cc(NC(=O)Nc3ccc(C(F)(F)F)cc3)ccc2O1` as the molecule, how does the “activity change, negative = cytotoxicity” value read?
A: 21.3%

Q: With `C[C@@H]1CCCCO[C@H](CN(C)S(=O)(=O)c2cccs2)[C@@H](C)CN([C@@H](C)CO)C(=O)c2cc(NC(=O)Nc3ccc(C(F)(F)F)cc3)ccc2O1` as the molecule, how does the “activity change, negative = cytotoxicity” value read?
A: 4.37%

Q: With `C[C@H](O)C#Cc1cnc2c(c1)C(=O)N([C@H](C)CO)C[C@@H](C)[C@@H](CN(C)Cc1ccc(-c3ccccc3)cc1)O2` as the molecule, how does the “activity change, negative = cytotoxicity” value read?
A: 41.3%

Q: For `Cc1ccc(S(=O)(=O)N2CC[C@@H]3[C@H](CO)N(C)c4ccc(-c5ccc(C#N)cc5)cc4[C@@H]32)cc1`, which “activity change, negative = cytotoxicity” value is on record?
A: 25.8%

Q: Which “activity change, negative = cytotoxicity” value does the source give for `O=C(C[C@H]1CC[C@H]2[C@@H](COC[C@@H](O)CN2Cc2ccc3c(c2)OCO3)O1)Nc1ccc(-c2ccccc2)cc1` here?
A: 18.5%

Q: For `COc1ccc(CN(C)C[C@H]2OCCCC[C@H](C)Oc3ccc(NC(=O)Nc4ccc(C(F)(F)F)cc4)cc3C(=O)N([C@@H](C)CO)C[C@@H]2C)cc1`, which “activity change, negative = cytotoxicity” value is on record?
A: 13.5%

Q: With `C[C@@H]1CN([C@@H](C)CO)C(=O)c2cc(NC(=O)Nc3ccc(C(F)(F)F)cc3)ccc2O[C@@H](C)CCCCO[C@@H]1CN(C)Cc1ccncc1` as the molecule, how does the “activity change, negative = cytotoxicity” value read?
A: 74.2%

Q: Which “activity change, negative = cytotoxicity” value does the source give for `C[C@@H]1CCCCO[C@@H](CN(C)Cc2ccc(C(F)(F)F)cc2)[C@H](C)CN([C@H](C)CO)C(=O)c2cc(NS(=O)(=O)c3ccccc3)ccc2O1` here?
A: 8.4%

Q: With `C[C@@H]1CN([C@H](C)CO)C(=O)c2cc(NC(=O)Nc3ccc(F)cc3)ccc2O[C@@H](C)CCCCO[C@H]1CN(C)C(=O)C1CCCCC1` as the molecule, how does the “activity change, negative = cytotoxicity” value read?
A: 21.9%
